The compounds below were run on Plasmodium falciparum (assay: GSK_TCMDC: Inhibition of Plasmodium falciparum 3D7 in whole red blood cells, using parasite LDH activity as an index of growth. Test compounds present at 2uM).
Assay type: functional
`COc1cccc(CNC[C@@H](O)[C@H](Cc2ccccc2)NC(=O)c2cc(OC(C)C)cc(N3CCCCS3(=O)=O)c2)c1.Cl` was tested, and the Inhibition was 95%.
`O=C(O)C(F)(F)F.c1cc(CNCCc2ccncc2)cc(-c2ccc(-c3nc4ccccc4[nH]3)s2)c1` gave an Inhibition of 100%.
`Nc1nccc2ccc(-c3ccc(Oc4ccccc4)cc3)cc12.O=C(O)C(F)(F)F` showed an Inhibition of 98%.
Work on `O=C(Nc1nc2cc(S(=O)(=O)NCc3ccc(Cl)c(Cl)c3)ccc2n1CCCn1ccnc1)c1ccc(Cl)cc1.O=C(O)C(F)(F)F` yielded an Inhibition of 100%.

What follows are compounds tested on Plasmodium falciparum (assay: GSK_TCMDC: Inhibition of Plasmodium falciparum Dd2 in whole red blood cells, using parasite LDH activity as an index of growth. Test compounds present at 2uM).
Assay type: functional
Compound `COc1cc2ncnc(Nc3ccc(OCc4ccccc4)c(OCc4ccccc4)c3)c2cc1OC.Cl` has an Inhibition of 57%.
Work on `CC(CCCCCC(=O)Nc1ccc(CC(C)NCCc2cccc(Cl)c2)cc1)NCCc1cccc(Cl)c1` (stereo unspecified) yielded an Inhibition of 37%.
`CCOc1ccc2c(=NN=Cc3ccccc3OC)cc(C)[nH]c2c1` gave an Inhibition of 93%.
`CC(C)COc1ccc(Cl)cc1Cc1ccc(-c2nc3cnc4ccccc4c3[nH]2)o1` was tested, and the Inhibition was 26%.
`Clc1ccc(CNc2ccnc(NCc3cccnc3N3CCCC3)n2)c(Cl)c1` showed an Inhibition of 53%.
`Cc1ccc(S(=O)(=O)NC2=NC(=N)N(OCc3ccc(Cl)c(Cl)c3)C(C)(C)N2)cc1` was tested, and the Inhibition was 0%.
Compound `Cc1cccc2nc(-c3ccc(-c4cccc(NC(=O)c5cncn5C)c4)cc3)[nH]c12` has an Inhibition of 1%.
`COc1cc(-c2nc(-c3ccc([N+](=O)[O-])cc3)c(-c3ccccc3)[nH]2)cc(OC)c1O` showed an Inhibition of 56%.
Work on `COc1ccc(-c2csc(C(=O)NC3CCC(N4CCC(c5ccccc5C)CC4)CC3)c2)cc1` (stereo unspecified) yielded an Inhibition of 99%.
`COc1cc(OC)c2c(C)cc(NCCCN3CCOCC3)nc2c1` gave an Inhibition of 3%.
`NC1CCN(CCNCc2cccc(-c3ccc(-c4nc5cc(F)ccc5[nH]4)cc3)c2)C1.O=C(O)C(F)(F)F` (stereo unspecified) was tested, and the Inhibition was 4%.
For `NCC1CCCN1Cc1ccc(-c2ccc(-c3nc4cc(C(F)(F)F)ccc4[nH]3)s2)cc1.O=C(O)C(F)(F)F` (stereo unspecified), the Inhibition was 97%.
`CC(C)N1CCC(N(Cc2ccc(-c3ccc(Cl)cc3)cc2)C(=O)Cn2c(CCc3cccc(F)c3F)cc(=O)c3ccccc32)CC1.O=C(O)C(O)C(O)C(=O)O` showed an Inhibition of 73%.
Compound `CN(C)Cc1cccc(-c2ccc(NC(=O)c3ccc4c(=O)n(CCN5CCCCC5)cnc4c3)cc2)c1` has an Inhibition of 67%.
With `COc1ccc(-c2cc(C(=O)N[C@@H](Cc3ccccc3)C(=O)NCCN3CCCCC3)ccc2O)cc1` the Inhibition was 0%.
In the case of `CN1CCN(Cc2ccc(OCc3cccc(COc4ccc(CN5CCN(C)CC5)cc4I)c3)c(I)c2)CC1.Cl`, the Inhibition is reported as 69%.
For `O=C(Nc1ccccc1Cc1ccccc1)c1ccccc1[N+](=O)[O-]`, the Inhibition was 59%.
For `CC(Cc1ccc(CNC(=O)c2ccc(CC(C)NCCc3cccc(Cl)c3)cc2)cc1)NCCc1cccc(Cl)c1` (stereo unspecified), the Inhibition was 66%.
In the case of `Cc1ccc(N2C(N)=NC(N)=NC2(C)C)cc1.Cl`, the Inhibition is reported as 20%.
In the case of `Cc1ccc(NC(=O)c2nc(N3CCN(c4ccncc4)CC3)ccc2Cl)cc1F.O=C(O)C(F)(F)F`, the Inhibition is reported as 57%.
For `Cc1nc(-c2ccc(-c3ccc(C(=O)Nc4ccc(Cl)c(N5CCN(C)CC5)c4)cc3)c(C)c2)no1`, the Inhibition was 47%.
`CN(Cc1cc(C(F)(F)F)cc(C(F)(F)F)c1)C(=O)C1CNCC1c1ccc(F)cc1.Cl` (stereo unspecified) gave an Inhibition of 4%.
Compound `CC(CNc1nc(NCC(c2ccccc2)c2ccccc2)c2nc[nH]c2n1)c1ccccc1` (stereo unspecified) has an Inhibition of 24%.
Compound `COc1cc(OC)c(NC(=O)C2c3ccccc3C(=O)N(C)C2c2cccs2)cc1Cl` (stereo unspecified) has an Inhibition of 52%.
`CN(C)Cc1ccc(-c2cc3ncnc(Nc4ccc(OCc5cccc(F)c5)c(Cl)c4)c3s2)[nH]1` was tested, and the Inhibition was 87%.
For `CC(=O)N1N=C(c2cccs2)Sc2c1nc(-c1ccc(Cl)cc1)n2C(C)=O`, the Inhibition was 93%.
`O=CO.Oc1ccccc1CNCc1ccc(-c2cnc(N3CCCC(c4ccccc4)C3)nc2)cc1` (stereo unspecified) showed an Inhibition of 84%.
`CN(CCN(C)CC(O)c1ccc(Cl)c(Cl)c1)CC(O)c1ccc(Cl)c(Cl)c1.Cl` (stereo unspecified) gave an Inhibition of 73%.
`O=C(/C=C/c1ccc(Cl)c(Cl)c1)NCCCCCN1CCCN(C(=O)Nc2cccc(C(F)(F)F)c2)CC1` was tested, and the Inhibition was 0%.
`CN1CCC(NCc2ccc(-c3ccc(C(F)(F)F)cc3)cc2)CC1` showed an Inhibition of 71%.
`Cc1[nH]c(/C=C2\C(=O)Nc3ccc(S(=O)(=O)Cc4c(Cl)cccc4Cl)cc32)c(C)c1C(=O)N1CCC[C@@H]1CN1CCCC1` [PHA-665752] was tested, and the Inhibition was 92%.
In the case of `Nc1nccc2ccc(-c3ccc(NC(=O)Nc4cc(C(F)(F)F)ccc4F)cc3)cc12.O=C(O)C(F)(F)F`, the Inhibition is reported as 100%.

Reference: ChEMBL document CHEMBL1157539, “Thousands of chemical starting points for antimalarial lead identification” (Nature, 2010)
